Assay results reported in PubChem BioAssay.
Inconclusive results are not listed. Activity calls are given as the source filed them. No cut-off is given here; in the data, nearly all actives have AC50 up to about 26 µM.

experiment: viability loss in pontine glioma line – cell-based, SU-DIPG-XXV, MIPE5.0, CellTiter-Glo, qHTS, dose response (AID 1347065); conditions: CellTiter-Glo ATP luminescence;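 note: cells exposed to compound for 48 hours before ATP readout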

| Compound | AC50 | outcome |
| --- | --- | --- |
| N#CCNC(=O)c1ccc(-c2ccnc(Nc3ccc(N4CCOCC4)cc3)n2)cc1 | 16.6 µM (active) | – |
| COc1ccc2c(c1)CC[C@@H]1[C@@H]2CC[C@]2(C)[C@@H](NCCCCCCN3C(=O)C=CC3=O)CC[C@@H]12 | – | inactive |
| CC1(C)CCC2=C(O1)c1ccccc1C(=O)C2=O | 9.34 µM (active) | – |
| Cc1ncc(-c2ccnc(Nc3ccc(S(C)(=O)=O)cc3)n2)n1C(C)C | 4.68 µM (active) | – |
| CCOc1cc(/C=C2/C(=O)N(c3ccccc3)N=C2C)cc(Cl)c1OCC(=O)OC | – | inactive |
| C#CCN(C)CC1=Cc2ccccc2Oc2ccccc21 | – | inactive |
| Nc1nc(Nc2ccc(S(N)(=O)=O)cc2)nn1C(=O)c1c(F)cccc1F | 6.61 µM (active) | – |
| C/C(O)=C(\C#N)C(=O)Nc1ccc(C(F)(F)F)cc1 | – | inactive |
| O=C(Nc1ccccc1-c1cn2c(CN3CCNCC3)csc2n1)c1cnc2ccccc2n1 | 3.32 µM (active) | – |
| CNC(=O)c1cccc(-c2ccc3c(N4CCOC[C@@H]4C)nc(N4CCOC[C@@H]4C)nc3n2)c1 | 0.372 µM (active) | – |
| C[C@H]1[C@H](O)O[C@@H]2O[C@@]3(C)CC[C@H]4[C@H](C)CC[C@@H]1[C@@]24OO3 | 7.42 µM (active) | – |
| COc1cc(C(C)C)c(Oc2cnc(NC(CO)CO)nc2N)cc1I | – | inactive |
| O[C@@H](COc1cccc2ncccc12)CN1CCN(C2c3ccccc3[C@@H]3[C@H](c4ccccc42)C3(F)F)CC1 (some centres undefined) | 13.2 µM (active) | – |
| COc1ccc(-c2ccc3c(N4CCOCC4)nc(N4C[C@@H](C)O[C@@H](C)C4)nc3n2)cc1CO | 1.05 µM (active) | – |
| CC(C)c1cc(C(C)C)c(CC(=O)NS(=O)(=O)Oc2c(C(C)C)cccc2C(C)C)c(C(C)C)c1 | 9.34 µM (active) | – |
| CN1N=C(N)c2cn([C@@H]3O[C@H](COP(=O)(O)O)[C@@H](O)[C@H]3O)c3ncnc1c23 | 0.105 µM (active) | – |
| Clc1ccc(COC(Cn2ccnc2)c2ccc(Cl)cc2Cl)c(Cl)c1 (centres undefined) | 23.5 µM (active) | – |
| COc1cc(C)c(Sc2cnc(NC(=O)c3ccc(CNC(C)C(C)C)cc3)s2)cc1C(=O)N1CCN(C(C)=O)CC1 (centres undefined) | 10.5 µM (active) | – |
| COc1cc(F)c(C(C)C)cc1-c1ccc(C(F)(F)F)cc1CN1C(=O)O[C@H](c2cc(C(F)(F)F)cc(C(F)(F)F)c2)[C@@H]1C | – | inactive |
| CC1(C)CNc2cc(NC(=O)c3cccnc3NCc3ccncc3)ccc21 | 16.6 µM (active) | – |

| Compound | AC50 | outcome |
| --- | --- | --- |
| CCOc1cc2ncc(C#N)c(Nc3ccc(OCc4ccccn4)c(Cl)c3)c2cc1NC(=O)/C=C/CN(C)C | 0.934 µM (active) | – |
| CC[C@@]1([C@@H]2O[C@@H]([C@H]3O[C@@](O)(CO)[C@H](C)C[C@@H]3C)C[C@@H]2C)CC[C@H]([C@]2(C)CC[C@]3(C[C@H](O)[C@@H](C)[C@@H]([C@@H](C)[C@@H](OC)[C@H](C)C(=O)O)O3)O2)O1 | 0.456 µM (active) | – |
| CC(C)C[C@@H](N)[C@H](O)C(=O)N[C@H](C(=O)N[C@H](C(=O)N[C@@H](CC(=O)O)C(=O)O)C(C)C)C(C)C | – | inactive |
| COc1c(OCCCN2CCOCC2)ccc2c3n(c(=NC(=O)c4cnc(N)nc4)nc12)CCN3 | 0.0959 µM (active) | – |
| CC(=O)O/N=C1/C(c2c(O)[nH]c3cc(Br)ccc23)=Nc2ccccc21 | 7.42 µM (active) | – |
| CC1=C[C@@H]2[C@H]([C@@H](O)C[C@@]3(C)[C@H]2C[C@@H](C)[C@]3(O)C(=O)CO)[C@@]2(C)Cc3cnn(-c4ccccc4)c3C=C12 | 7.42 µM (active) | – |
| COc1cc2nccc(Oc3ccc(NC(=O)Nc4cc(C)on4)c(Cl)c3)c2cc1OC | 5.9 µM (active) | – |
| Cc1cc(Nc2cc(CN3CCOCC3)c3nc(C)c(Cc4ccc(Cl)cc4F)n3n2)n[nH]1 | 1.18 µM (active) | – |
| CCN(CC)CCCCNc1ncc2c(n1)N(C)C(=O)N(c1c(Cl)c(OC)cc(OC)c1Cl)C2 | 0.372 µM (active) | – |
| CC(N[C@H]1CCCC[C@@H]1NC(=O)c1ccc(Cl)cc1)c1cccc2ccccc12 (some centres undefined) | 8.33 µM (active) | – |
| N#Cc1c(NC(=O)c2cccc3ccccc23)sc2c1CCCC2 | 0.833 µM (active) | – |
| COc1ccccc1[C@H](c1cccc2ccccc12)[C@@](C)(C#N)C(=O)N1CCC(c2cccc(C(F)(F)F)c2)CC1 | – | inactive |
| COc1ccc(-c2ccc3c(N4CCOC[C@@H]4C)nc(N4CCOC[C@@H]4C)nc3n2)cc1CO | 0.105 µM (active) | – |
| COc1cccc2cc(-c3nc(C4CCC(C(=O)O)CC4)n4ncnc(N)c34)[nH]c12 (centres undefined) | 2.63 µM (active) | – |
| Cc1cnc(NC(=O)Nc2cc(Br)c(C)cc2OC[C@@H]2CNCCO2)cn1 | 8.33 µM (active) | – |
| CC(C)CNc1ccnc(NCc2csc(-c3ccccc3)n2)n1 | 16.6 µM (active) | – |
| NCc1c[nH]c(=S)n1[C@H]1CCc2c(F)cc(F)cc2C1 | – | inactive |
| COC(=O)c1ccc2c(C(=Nc3ccc(N(C)C(=O)CN4CCN(C)CC4)cc3)c3ccccc3)c(O)[nH]c2c1 | 1.66 µM (active) | – |
| Cc1ccc(F)c(NC(=O)Nc2ccc(-c3cccc4[nH]nc(N)c34)cc2)c1 | 8.33 µM (active) | – |
